This note sets out measurements from PubChem BioAssay AID803 (The Scripps Research Institute Molecular Screening Center, 2007).

The campaign covered roughly 140,000 compounds. About 680 (0.49%) were called active. The full list was thinned out, with actives kept by preference. A number with no mark means an inactive call. Cut-off read from the data, not from the text of the source: active = activation above about 5% (passing the limit was not always enough); inactive = the rest.

Chain of Galanin receptor type 2 (Homo sapiens) (O43603 whole entry, looked up): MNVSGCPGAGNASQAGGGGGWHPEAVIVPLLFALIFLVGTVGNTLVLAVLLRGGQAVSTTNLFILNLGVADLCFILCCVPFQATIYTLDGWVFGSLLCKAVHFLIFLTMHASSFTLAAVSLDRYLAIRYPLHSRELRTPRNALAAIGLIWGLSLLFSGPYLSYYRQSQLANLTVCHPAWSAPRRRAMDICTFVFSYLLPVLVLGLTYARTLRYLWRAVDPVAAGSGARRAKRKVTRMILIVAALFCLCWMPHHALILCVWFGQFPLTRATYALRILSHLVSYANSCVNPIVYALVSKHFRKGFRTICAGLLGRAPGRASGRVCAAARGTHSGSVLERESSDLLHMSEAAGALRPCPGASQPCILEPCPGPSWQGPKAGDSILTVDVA

This assay concerns the target Galanin receptor type 2 (Homo sapiens) (UniProt O43603). In words: human galanin receptor 2 activators – cell-based, primary screen (AID 803).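 Note: 0% = vehicle buffer wells and 100% = reference agonist at full effect.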 As to conditions: GALR2-expressing cells, agonist activation read-out; at 5.6 µM; stronger effect = higher value.
Take `COc1ccc(C2CC(c3ccccc3)=NN2C(=O)CSc2nccc(=O)[nH]2)cc1` (stereo unspecified): the activation is 0.01%.
Take `O=C(CN1C2=NCCN2c2ccccc21)c1cccs1`: the activation was 0.13%.
`N=c1n(CCc2ccccc2)c2ccccc2n1Cc1ccccc1F`: the activation is -1.04%.
For the molecule `CCOc1ccc(Br)cc1CSC(=N)N`, the activation was -1.41%.
On to `Cc1csc(NC(=O)c2ccc(-c3ccc(Cl)cc3Cl)o2)n1`, for which the activation is 8.53% (active).
On to `CCOc1ccc2nc(NC(=O)c3cc([N+](=O)[O-])ccc3N3CCOCC3)sc2c1`, for which the activation is -0.53%.
Next, `COc1ccccc1C1CC(=O)n2c(nc(-c3ccccc3)c2-c2ccccc2)S1` (stereo unspecified): -1.18%.
As to `COc1ccc(NC(=S)SC)cc1OC`, the activation was -0.23%.
Take `NNC(=O)c1ccc(Cl)cc1Cl`: the activation was 0.25%.
Next, `Cc1noc(/C=C/c2ccco2)c1S(=O)(=O)N1CCC(C(=O)Nc2ccc(Cl)cn2)CC1`: -1.28%; `CCn1c(SCc2ccc(C)cc2)nnc1-c1nn(-c2ccccc2)ccc1=O`: -0.25%; `Cc1cc(C)nc(-n2ncc3c2CC(c2ccc(C(C)C)cc2)CC3=O)n1` (stereo unspecified): 0.11%.
For the molecule `CCOc1ccc2nc(SC(CC)C(=O)Nc3cc(C)on3)sc2c1` (stereo unspecified), the activation is -1.01%.
Next, `CCOC(=O)CSc1nc2sc3c(c2c(=O)[nH]1)CC(C)(C)OC3`: -2.5%.
Take `CSc1nc(-c2ccccc2)nc(C(Cl)Cl)n1`: the activation is 8.01% (active).
On to `CC(C)NC(=O)C(=O)NCCCOC(C)C`, for which the activation was -1.05%.
Under `N#Cc1c(N)n(CCOC(=O)c2ccc(Cl)cc2)c2nc3ccccc3nc12` stands 7.76% (active); under `CCCc1cc(=O)[nH]c(SCC(=O)N2CCN(S(=O)(=O)c3ccc(C)cc3C)CC2)n1`, 2.71%.
`Cn1c(=O)c2c(nc(N3CCCCCC3)n2CC(=O)c2ccc(Br)cc2)n(C)c1=O`: the activation was -0.03%.
Take `CCc1nnc(NS(=O)(=O)c2ccc(N=Cc3c(C)[nH]n(-c4ccc(C)cc4)c3=O)cc2)s1`: the activation was -3.95%.
`Cc1cc(-c2cccs2)nc(-n2cccc2)n1`: the activation is -2.57%.
On to `C=CCn1c(P(C)(=O)O)nc2ccccc21`, for which the activation is -0.16%.
On to `Nc1nc(SCC(=O)NNc2c(Cl)cc(Cl)cc2Cl)n[nH]1`, for which the activation was -0.67%.
As for `O=C(Cn1nnc(-c2ccccc2)n1)NCc1ccccc1`, the activation was -0.65%.
Under `COCCCNC(=S)NC(=O)c1ccc([N+](=O)[O-])cc1` stands -2.33%; under `Cc1csc(NC(=S)Nc2cccc(Cl)c2)n1`, -0.28%; under `O=C(Nc1ccccc1F)c1ccccc1-c1ccc(C(F)(F)F)cc1`, -0.53%.
Consider `Cc1cc(O)ccc1NC1=CC(=O)CC(C)(C)C1`, for which the activation was -0.24%.
As to `CCCn1c(=O)c2c(C(F)(F)F)cc(-c3cccs3)nc2n(CCC)c1=O`, the activation is 6.87% (active).
`Cn1c(=O)oc2cc(S(=O)(=O)N3CCC(C(=O)Nc4ccc(OC(F)(F)F)cc4)CC3)ccc21`: the activation was 9.92% (active).
For `CCCCOc1ccc(C(=O)NCc2ccco2)cc1`, the activation is -1.35%.
On to `CC(C)(C)c1ccc(C(=O)CSc2ncn[nH]2)cc1`, for which the activation was -1.49%.
Turning to `N#Cc1c(NC(=O)c2ccc(N3CCOCC3)c([N+](=O)[O-])c2)sc2c1CCCC2`, the activation is -1.06%.
For the molecule `CC(=O)NC(Cc1ccccc1)C(=O)NC1CCN(c2ncccc2[N+](=O)[O-])CC1` (stereo unspecified), the activation was -0.16%.
As to `Cc1ccc(C(C)NC(=O)Cn2nc(C)c([N+](=O)[O-])c2C)cc1` (stereo unspecified), the activation was -0.83%.
On to `CCN(C(=O)CSc1ncn[nH]1)c1cccc2ccccc12`, for which the activation was 144% (active).
Under `COc1cc(NC(=S)NNC(=O)CC(C)C)c(OC)cc1Cl` stands -0.97%.
For `CCc1ccc(-c2nn(-c3ccccc3)cc2CSC(=N)N)cc1`, the activation was 5.34% (active).
Consider `O=C(N/N=C/c1ccc(O)cc1)/C(=C/c1ccc([N+](=O)[O-])cc1)NC(=O)c1ccccc1`, for which the activation was -1.29%.
As for `Cc1ccc(Cc2c(C)nc3nc(SCC(=O)NCCN4CCOCC4)nn3c2C)cc1`, the activation is 24.8% (active).
Next, `CC1(C)CC(=O)C=C(NCCCN2CCCC2=O)C1`: -3.74%; `NCCCC[C@@H]1NC(=O)[C@H](CCC(=O)O)NC(=O)c2cc([N+](=O)[O-])cc(I)c2NCC[C@@H](C(N)=O)NC1=O`: -0.98%.
With `O=c1cc(CO)oc(C(Nc2cccc([N+](=O)[O-])c2)c2ccccn2)c1O` (stereo unspecified), the activation was 0.7%.
With `CSc1ccc(/C=C/C(=O)NC23CC4CC(CC(C4)C2)C3)cc1`, the activation is -1.84%.
On to `CCCCOc1ccc(C(=O)NCc2ccncc2)cc1`, for which the activation was -0.14%.
As to `O=C(Nc1ccc(S(=O)(=O)N2CCc3ccccc3C2)cc1)c1ccccc1`, the activation is -2.86%.
Take `Cc1cccc2cc(CN(Cc3ccc4c(c3)OCO4)Cc3nnnn3C3CCCC3)c(=O)[nH]c12`: the activation was 5.7% (active).
Under `Cc1cc(C)nc(NC(=O)C(C)N2C(=O)c3ccccc3C2=O)n1` (stereo unspecified) stands -2.31%; under `O=C(Nc1ccccc1F)c1ccccc1-c1ccccc1`, -0.61%; under `CC1(C)CC(=O)C=C(NCCCNC2CCCCC2)C1`, -0.48%.
`OC(COCC1COc2ccccc2O1)CN1CCN(c2ccc(F)cc2)CC1` (stereo unspecified): the activation is -0.37%.
Turning to `CCc1ccc(-c2cc(C(=O)NN3CCN(C)CC3)c3ccccc3n2)cc1`, the activation is 0.42%.
For the molecule `CCCCOc1ccc(C(=O)NN2CCN(C)CC2)cc1`, the activation is 0.08%.
As for `O=C(Nc1ccccc1)/C(=C/c1ccc([N+](=O)[O-])cc1)NC(=O)c1ccccc1`, the activation was 5.48% (active).
On to `O=C(CCc1ccc(S(=O)(=O)N2CCOCC2)cc1)NN=C1CCCCCCC1`, for which the activation is -0.53%.
As to `CCOc1ccc(C(O)Cn2c(=N)n(CCN3CCCCC3)c3ccccc32)cc1` (stereo unspecified), the activation was 25.8% (active).
For `C=CCN(CC=C)S(=O)(=O)c1ccc(C(=O)Nc2sc3c(c2C(N)=O)CCCCC3)cc1`, the activation was -0.72%.
For `CCOC(=O)Cn1c(SC)nc2sc3c(c2c1=O)CC(C)(C)OC3`, the activation was -1.18%.
As for `O=C(Nc1cccc(Cl)c1)Nc1ccccc1NS(=O)(=O)c1cccs1`, the activation is -0.87%.
With `COc1ccc(C(=O)n2nc(-c3ccc(C)cc3)nc2N)cc1OC`, the activation was -1.18%.
Next, `Cc1ccc(CCC(=O)Nc2ncc(Cc3cc(Cl)ccc3Cl)s2)o1`: 8.73% (active); `O=C(O)c1ccc(NC(=O)c2cccs2)cc1`: -3%.
Next, `O=C(Nc1cccc2ncccc12)c1ccc(-c2ccc(Cl)cc2Cl)o1`: -3.29%; `Cc1ccc2sc(NNC(=O)c3ccc4c(c3)OCCO4)nc2c1C`: -2.21%; `CCOC(=O)Cc1csc(NC(NC(=O)OCC)(C(F)(F)F)C(F)(F)F)n1`: -2.02%.
Turning to `COC(=O)c1ccc(NC(=O)Nc2ccc(C)cc2)cc1`, the activation was -1.78%.
Turning to `CCC(C)NC(=O)c1c(N)n(/N=C/c2cccs2)c2nc3ccccc3nc12` (stereo unspecified), the activation is -0.44%.
For `CCOc1cc(NC(=O)c2cnccn2)c(OCC)cc1NC(=O)c1ccc(C)cc1`, the activation is 22.8% (active).
As for `CN(C)CCCn1c(N)c(C#N)c2nc(C#N)c(C#N)nc21`, the activation was 5.27%.
Under `Cn1nccc1CNC(=O)c1ccnn1C` stands -2.14%.
`Cc1ccc(NC(=S)NCCN2CCOCC2)cc1`: the activation was -2.96%.
For `COc1cc2c(cc1/C=C1/NC(=O)N(c3ccccc3)C1=O)OCO2`, the activation was 1.22%.
Next, `COc1cc(/C=N\NC(=O)c2nonc2N)c(OC)cc1Br`: -0.75%; `Cc1cc(C(=O)N/N=C/c2ccc(O)c([N+](=O)[O-])c2)c(C)n1-c1ccc(F)cc1`: 1.21%; `CCCOc1ccc(C(=O)C(CCC(CNCC)C(=O)c2ccc(OCCC)cc2)CNCC)cc1` (stereo unspecified): 24.7% (active).
As to `CNC(=S)N/N=C/c1cn(Cc2ccc(C)cc2)c2ccccc12`, the activation is -1.46%.
Turning to `O=C(CSc1ncn[nH]1)Nc1ccnc2ccccc12`, the activation is -2.63%.
Under `Cc1ccc2nc(-c3ccccc3)cc(C(=O)O)c2c1` stands -0.75%; under `CC(C)Cn1c(N)c(C(=O)NCc2cccs2)c2nc3ccccc3nc21`, 29.6% (active); under `CCN(CC)c1ccc(S(=O)(=O)N2CCOCC2)cc1NC(=O)CSc1cccc[n+]1[O-]`, -0.35%.
As for `Cc1ccsc1C(C(=O)NC1CCCCC1)N(C(=O)Cc1cccs1)C1CC1` (stereo unspecified), the activation was 0.48%.
On to `C=CCN(CC=C)S(=O)(=O)c1ccc(C(=O)Nc2nc3c(s2)CCc2ccccc2-3)cc1`, for which the activation is 9.18% (active).
Regarding `CN(c1ccccc1)c1nc(N)c([N+](=O)[O-])c(NCc2ccco2)n1`, the activation is 1.08%.
As for `COc1cccc(/C=N/Nc2ncc(C(F)(F)F)cc2Cl)c1O`, the activation was 0.04%.
Under `CC(=O)N(Cc1cccs1)C1CCOC(C)(C)C1` (stereo unspecified) stands 36.2% (active); under `CCC(C)NC(=O)c1ccc(N2CCC3(CC2)OCCO3)c([N+](=O)[O-])c1` (stereo unspecified), 1.63%.
On to `CC(=O)NNC1=Nc2ccccc2N(C)C(C)C1` (stereo unspecified), for which the activation is -1.09%.
Under `O=C(NN1C(=O)C2C3C=CC(C3)C2C1=O)c1ccco1` (stereo unspecified) stands -0.17%; under `CC12CN3CC(C)(CN(C1)C3c1ccc(Cl)cc1Cl)C2=O` (stereo unspecified), -0.09%; under `COC(=O)c1cc2nc(-c3ccccc3)cc(C(F)(F)F)n2n1`, -0.55%.
`COCCN(CCOC)S(=O)(=O)c1ccc(C(=O)Nc2nc3c(s2)CCc2ccccc2-3)cc1`: the activation was 12.8% (active).
